This is an account of results in PubChem BioAssay (NCI).

Each structure is given as a SMILES string. “And” between values parts separate entries of the source, which are not always exact repeats. Equal entries are not always repeated. About 79,000 compounds went through this panel and 15% of them were active in at least one assay; those are over-represented in the sample as a whole. The source made the active and inactive calls. Rule as the data show it: active = growth inhibition above about 70%; inactive = the rest.

One test can be described thus: NCI Yeast Anticancer Drug Screen. Data for the sgs1 strain (AID 173).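 Also: 0% = growth of vehicle-only control cultures.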 The conditions noted are these: S. cerevisiae sgs1 mutant, at 100.0 µM, active compounds read high. In short, it runs like this: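 A genetically defined yeast mutant is incubated with the test compound, and its growth is compared to that of the same strain given vehicle.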
With `O=[N+]([O-])c1cc[n+]([O-])cc1`, the growth inhibition was 99% (active).

Regarding `CC1(C)CC(=O)C(/C=N/c2nc(-c3ccccc3)cs2)=C(O)C1`, the growth inhibition was 83% (active).

On to `Nc1nc(N)c2nc(CNc3ccc(C(=O)NC(CCC(=O)O)C(=O)O)cc3F)cnc2n1` (stereo unspecified), for which the growth inhibition was 67% (inactive).

With `COC(=O)CC1(O)C(/C=C/c2ccccc2)C(C(=O)OC)C(=O)C(C(=O)OC)C1C(=O)OC` (stereo unspecified), the growth inhibition was 43% (inactive).

On to `CC(C)(C)c1ccc(NS(=O)(=O)c2ccc(N)cc2)cc1`, for which the growth inhibition was 60% (inactive).

With `CCN(CC)CCNc1ccc([N+](=O)[O-])c2nc3ccccc3c(N)c12`, the growth inhibition was 13% (inactive).

Consider `CCCCN(CCCC)C(=O)/C=C/c1ccccc1`, for which the growth inhibition was 87% (active).

For the compound `O=c1[nH]c(-c2ccccc2)nc2c1sc1nc3ccccc3n12`, the growth inhibition was -42% (inactive).

As for `O=[N+]([O-])c1ccc2c(c1)/C(=N/N=C1c3ccccc3Cc3ccccc31)c1cc([N+](=O)[O-])cc([N+](=O)[O-])c1-2`, the growth inhibition was 95% (active).

`CC(C)C(C)/C=C\C(C)C1CCC2C3=CC=C4CC(O)CCC4(C)C3CCC21C` (stereo unspecified): the growth inhibition was 19% (inactive).

On to `O=C1Nc2ccc(Br)cc2C1=Nc1ccc2c(c1)OCO2`, for which the growth inhibition is -27% (inactive).

Turning to `CCCCOCn1c(=O)[nH]c(=O)c2cc(Br)ccc21`, the growth inhibition is -8% (inactive).

Turning to `Cc1ccc(S/C(=C\C(=O)O)c2ccccc2)cc1`, the growth inhibition is 50% (inactive).

Turning to `O=[N+]([O-])/C=C/c1cc(Cl)c(/C=C/[N+](=O)[O-])cc1Cl`, the growth inhibition is 32% (inactive).

As for `Cc1cc(S(=O)(=O)Nc2nnc3cnc4ccccc4n23)c(S)cc1Cl`, the growth inhibition is 58% (inactive).

Turning to `O=C(/C=C/c1cc(Cl)cc(Cl)c1O)c1cccc(O)c1`, the growth inhibition is 98% (active).

As to `NC1CCCCC1N.Nc1c(N=Nc2ccc(-c3ccc(N=Nc4cc(S(=O)(=O)[O-])c5ccccc5c4N)cc3)cc2)cc(S(=O)(=O)[O-])c2ccccc12.[OH3+].[OH3+].[Pt+4]`, the growth inhibition is 80% (active).

`COC(=O)CCC(NC(=S)N/N=C(\C)c1ccccn1)C(=O)OC` (stereo unspecified): the growth inhibition is 92% (active).

In the case of `NC(=O)C(=O)NNc1ccccc1`, the growth inhibition is 98% (active).

For `COc1cc(C2SCC(=O)N2c2ccc(-c3ccc(-n4c(-c5ccccc5)nc5ccccc5c4=O)cc3)cc2)ccc1O` (stereo unspecified), the growth inhibition was 10% (inactive).

As to `COc1ccc(/C=C/c2sc3ccccc3[n+]2CCCCI)cc1OC`, the growth inhibition was 97% (active).

In the case of `Cc1c(C(C)C)cc(OCCO)cc1C(C)C`, the growth inhibition is 45% (inactive).

For `Cc1cc(NCCCCCCCCNc2cc(C)nc3cc(N)ccc23)c2ccc(N)cc2n1`, the growth inhibition was 94% (active).

In the case of `C=C(Cl)COC(=O)Nc1cccc(Cl)c1`, the growth inhibition was 97% (active).

On to `CC(=O)OC1CC2C(C)(C)C(=O)C=C[C@]2(C)C2CCC3(C)C(=CCC3[C@H](CO)C[C@H](O)C(=O)C(C)(C)O)[C@]12C` (stereo partly specified), for which the growth inhibition is 93% (active).

Regarding `COc1ccc(/C=C/C(=O)c2ccccc2)cc1OC`, the growth inhibition was 96% (active).

In the case of `COc1c(O)c(C=O)c(Br)c(C=O)c1O`, the growth inhibition is 94% (active).

With `O=[N+]([O-])c1cc(Cl)cnc1Br`, the growth inhibition was 82% (active).

As to `Cc1ccc2c(c1)C1(SC(C)C(=O)N1c1ccc(Cl)cc1)C(=O)N2` (stereo unspecified), the growth inhibition is 99% (active).

As to `COc1cc(CSc2ccc(O)cc2)cc(O)c1O`, the growth inhibition was 2% (inactive).

With `Cc1ccc2c3ccc4c(c3n(C)c2c1)C(=O)C=CC4=O`, the growth inhibition is 63% (inactive).

Take `O=C(Nc1ccc(Cl)cc1)Nc1nnc2nc(C(C(=O)c3cccc([N+](=O)[O-])c3Cl)c3nc4nnc(NC(=O)Nc5ccc(Cl)cc5)n4[nH]c3=O)c(=O)[nH]n12`: the growth inhibition is 60% (inactive).

Consider `O=C(O)C1CC(c2ccccc2)=NN1c1ccccc1` (stereo unspecified), for which the growth inhibition was 96% (active).

Regarding `CCCCc1ccc(-n2c(C)c(COC(=O)NC)c(COC(=O)NC)c2C)cc1`, the growth inhibition was 91% (active).

For `CCC(=O)c1cc(C(=O)C(=S)SC)cc(C(=O)C(=S)SC)c1`, the growth inhibition is 95% (active).

In the case of `CCn1c(O)c(C=Nc2ccccc2)s/c1=N/Nc1nc(-c2ccccc2)cs1`, the growth inhibition was 36% (inactive).

On to `Cc1ccccc1N=C(NO)c1ccccc1`, for which the growth inhibition is 98% (active).

Take `Cc1nc2ccccc2nc1NNc1ccccc1`: the growth inhibition is 24% (inactive).

A short description of another test: NCI Yeast Anticancer Drug Screen. Data for the mlh1 rad18 strain (AID 175). As to conditions: S. cerevisiae mlh1 rad18 strain growth inhibition; at 5.0 µM (retest, dose inferred, filed as 0.5); active compounds read high. The essentials:
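Steps: expose repair-defective yeast to compound; measure growth; express inhibition against vehicle-treated controls.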
As for `O=[N+]([O-])c1cc[n+]([O-])cc1`, the growth inhibition was -136% (inactive) and 0% (inactive).

Consider `CC1(C)CC(=O)C(/C=N/c2nc(-c3ccccc3)cs2)=C(O)C1`, for which the growth inhibition was 10% (inactive).

For the compound `Nc1nc(N)c2nc(CNc3ccc(C(=O)NC(CCC(=O)O)C(=O)O)cc3F)cnc2n1` (stereo unspecified), the growth inhibition is 18% (inactive).

On to `COC(=O)CC1(O)C(/C=C/c2ccccc2)C(C(=O)OC)C(=O)C(C(=O)OC)C1C(=O)OC` (stereo unspecified), for which the growth inhibition is 6% (inactive).

As to `CC(C)(C)c1ccc(NS(=O)(=O)c2ccc(N)cc2)cc1`, the growth inhibition was -5% (inactive).

As for `CCN(CC)CCNc1ccc([N+](=O)[O-])c2nc3ccccc3c(N)c12`, the growth inhibition was -28% (inactive).

Regarding `CCCCN(CCCC)C(=O)/C=C/c1ccccc1`, the growth inhibition is -3% (inactive).

With `O=c1[nH]c(-c2ccccc2)nc2c1sc1nc3ccccc3n12`, the growth inhibition is 4% (inactive).

As for `O=[N+]([O-])c1ccc2c(c1)/C(=N/N=C1c3ccccc3Cc3ccccc31)c1cc([N+](=O)[O-])cc([N+](=O)[O-])c1-2`, the growth inhibition is 27% (inactive).

For `CC(C)C(C)/C=C\C(C)C1CCC2C3=CC=C4CC(O)CCC4(C)C3CCC21C` (stereo unspecified), the growth inhibition is 40% (inactive).

With `O=C1Nc2ccc(Br)cc2C1=Nc1ccc2c(c1)OCO2`, the growth inhibition was 33% (inactive).

Take `CCCCOCn1c(=O)[nH]c(=O)c2cc(Br)ccc21`: the growth inhibition was 28% (inactive).

As to `Cc1ccc(S/C(=C\C(=O)O)c2ccccc2)cc1`, the growth inhibition is -29% (inactive).

In the case of `O=[N+]([O-])/C=C/c1cc(Cl)c(/C=C/[N+](=O)[O-])cc1Cl`, the growth inhibition was 16% (inactive).

With `Cc1cc(S(=O)(=O)Nc2nnc3cnc4ccccc4n23)c(S)cc1Cl`, the growth inhibition was 8% (inactive).

Turning to `O=C(/C=C/c1cc(Cl)cc(Cl)c1O)c1cccc(O)c1`, the growth inhibition is 46% (inactive).

Regarding `NC1CCCCC1N.Nc1c(N=Nc2ccc(-c3ccc(N=Nc4cc(S(=O)(=O)[O-])c5ccccc5c4N)cc3)cc2)cc(S(=O)(=O)[O-])c2ccccc12.[OH3+].[OH3+].[Pt+4]`, the growth inhibition was 77% (active).

`COC(=O)CCC(NC(=S)N/N=C(\C)c1ccccn1)C(=O)OC` (stereo unspecified): the growth inhibition is -13% (inactive).

`NC(=O)C(=O)NNc1ccccc1`: the growth inhibition is 45% (inactive).

Take `COc1cc(C2SCC(=O)N2c2ccc(-c3ccc(-n4c(-c5ccccc5)nc5ccccc5c4=O)cc3)cc2)ccc1O` (stereo unspecified): the growth inhibition is -14% (inactive).

For the compound `COc1ccc(/C=C/c2sc3ccccc3[n+]2CCCCI)cc1OC`, the growth inhibition was -9% (inactive).

As to `Cc1c(C(C)C)cc(OCCO)cc1C(C)C`, the growth inhibition is -3% (inactive).

Turning to `Cc1cc(NCCCCCCCCNc2cc(C)nc3cc(N)ccc23)c2ccc(N)cc2n1`, the growth inhibition was 7% (inactive).

In the case of `C=C(Cl)COC(=O)Nc1cccc(Cl)c1`, the growth inhibition was -13% (inactive).

As to `CC(=O)OC1CC2C(C)(C)C(=O)C=C[C@]2(C)C2CCC3(C)C(=CCC3[C@H](CO)C[C@H](O)C(=O)C(C)(C)O)[C@]12C` (stereo partly specified), the growth inhibition was -6% (inactive).

On to `COc1ccc(/C=C/C(=O)c2ccccc2)cc1OC`, for which the growth inhibition is 3% (inactive).

For the compound `COc1c(O)c(C=O)c(Br)c(C=O)c1O`, the growth inhibition is 7% (inactive).

Regarding `O=[N+]([O-])c1cc(Cl)cnc1Br`, the growth inhibition is -109% (inactive).

As to `Cc1ccc2c(c1)C1(SC(C)C(=O)N1c1ccc(Cl)cc1)C(=O)N2` (stereo unspecified), the growth inhibition was 51% (inactive).

Take `COc1cc(CSc2ccc(O)cc2)cc(O)c1O`: the growth inhibition is 13% (inactive).

As for `Cc1ccc2c3ccc4c(c3n(C)c2c1)C(=O)C=CC4=O`, the growth inhibition is 21% (inactive).

For `O=C(Nc1ccc(Cl)cc1)Nc1nnc2nc(C(C(=O)c3cccc([N+](=O)[O-])c3Cl)c3nc4nnc(NC(=O)Nc5ccc(Cl)cc5)n4[nH]c3=O)c(=O)[nH]n12`, the growth inhibition is -20% (inactive).

With `O=C(O)C1CC(c2ccccc2)=NN1c1ccccc1` (stereo unspecified), the growth inhibition was 52% (inactive).

With `CCCCc1ccc(-n2c(C)c(COC(=O)NC)c(COC(=O)NC)c2C)cc1`, the growth inhibition is 18% (inactive).

`CCC(=O)c1cc(C(=O)C(=S)SC)cc(C(=O)C(=S)SC)c1`: the growth inhibition was 42% (inactive).

As for `CCn1c(O)c(C=Nc2ccccc2)s/c1=N/Nc1nc(-c2ccccc2)cs1`, the growth inhibition is -10% (inactive).

Turning to `Cc1ccccc1N=C(NO)c1ccccc1`, the growth inhibition is -122% (inactive).

With `Cc1nc2ccccc2nc1NNc1ccccc1`, the growth inhibition was -8% (inactive).
